Source: PubChem (National Center for Advancing Translational Sciences (NCATS))
PLK1 PBD inh: PLK1 (human) polo-box domain binding inhibition. Potency, µM, for the others: max response, negative = inhibition, actives largely listed as inhibitors. AID 720504. Plk1 PBD binding of FITC phosphopeptide, fluorescence polarization. P53350. actives 2.8% (n = 360,000); also: series mostly up to about 57 µM; % is scaled to controls: 0 for no effect and ±100 for the full control effect; nearly all actives have a fitted effect of over 65% in size
HP1b chromo inh: inhibitors of HP1-beta chromodomain binding to methylated histone tails | P83916 | AlphaScreen HP1-beta / biotin-H3K9me3 peptide binding | Potency, µM (highest dose often 114 µM), without a hit: at the top dose activity change, negative = inhibition, most hits filed as inhibitors | actives 0.56% (n = 390,000) | AID 540317; also: nearly all actives have a fitted effect of over 70% in size
Target sequence (P83916 whole entry, looked up): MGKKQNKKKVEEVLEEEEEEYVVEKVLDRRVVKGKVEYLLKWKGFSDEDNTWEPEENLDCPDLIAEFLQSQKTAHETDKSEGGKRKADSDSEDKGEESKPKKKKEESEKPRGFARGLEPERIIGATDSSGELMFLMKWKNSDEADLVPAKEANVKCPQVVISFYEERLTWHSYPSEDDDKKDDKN
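AlphaScreen: HP1-beta (50 nM) preformed 30 min with biotin-H3(1-18)K9me3 peptide (50 nM) in PBS pH 7.4, 0.01% Tween-20. Compound added for 30 min at RT, then streptavidin donor/nickel chelate acceptor beads (10 ug/mL) for 30 min.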
JMJD2A Tudor inh: JMJD2A Tudor domain (human) inhibition | O75164 | AlphaScreen JMJD2A-Tudor / H3K4me3 peptide binding | Potency, µM (doses to about 114 µM), for the others: at the top dose activity change, negative = inhibition, actives largely listed as inhibitors | actives 4.4% (n = 390,000) | AID 504339; also: % is scaled to controls: 0 for no effect and ±100 for the full control effect; nearly all actives have a fitted effect of over 50% in size
G9a inh: inhibitors of human histone lysine methyltransferase G9a. G9a H3K9 monomethylation, AlphaScreen, 2 h. AID 504332. Potency, µM (titrated, usually from 102 µM), for the others: at the highest dose activity, negative = inhibition, actives largely listed as inhibitors. actives 8.8% (n = 350,000); also: % is scaled to controls: 0 for no effect and ±100 for the full control effect; nearly all actives have a fitted effect of over 75% in size
Target sequence (Q96KQ7 913-1193 limits assumed): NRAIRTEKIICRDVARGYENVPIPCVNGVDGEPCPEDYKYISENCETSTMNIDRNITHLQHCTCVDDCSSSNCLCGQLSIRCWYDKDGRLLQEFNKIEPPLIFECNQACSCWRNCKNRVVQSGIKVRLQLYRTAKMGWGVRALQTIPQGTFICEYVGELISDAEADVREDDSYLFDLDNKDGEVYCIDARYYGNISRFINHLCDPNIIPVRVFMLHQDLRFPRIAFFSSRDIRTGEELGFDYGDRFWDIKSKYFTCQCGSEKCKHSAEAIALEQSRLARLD
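Step 1: enzyme (final 20 nM) with compound, 15 min RT. Step 2: substrate peptide 500 nM and SAM 20 uM, 2 h RT. Step 3: anti-H3K9me1 antibody and AlphaScreen beads, 10 min, then plate read.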
Sfp PPTase inh: inhibitors of Bacillus subtilis Sfp phosphopantetheinyl transferase; actives 3.5% (n = 310,000); AID 1490; Q9F4F7; Biochemical Sfp PPTase activity, qHTS; Potency, µM, inactives show largest response in the series, negative = inhibition, hits mostly inhibitors;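 also: the enzyme is Sfp with the accession as filed and its product quenches rhodamine fluorescence; 0% = enzyme reaction without inhibitor and -100% = no enzyme wells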
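Fluorescence-quenching assay with 15 nM Sfp, 5 uM rhodamine-CoA and 12.5 uM BHQ-2-labelled ybbR peptide in pH 7.6 Hepes/MgCl2 buffer. Enzyme was pre-incubated with compound for 15 min at room temperature. Rate was taken from the 30-min fluorescence change (525/598 nm).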
BAZ2B block: inhibitors of human BAZ2B bromodomain. Q9UIF8. AlphaScreen BAZ2B-H3K14Ac peptide displacement. Potency, µM (titrated, usually from 114 µM), for the others: top-dose activity change, negative = inhibition, hits mostly inhibitors. actives 4.4% (n = 360,000). AID 504333; also: % is scaled to controls: 0 for no effect and ±100 for the full control effect; nearly all actives have a fitted effect of over 60% in size
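Complex of BAZ2B and biotin-H3K14Ac (50 nM apiece) forms over 30 min at RT, then faces library compounds up to 110 uM for another 30 min; AlphaScreen beads added, 20 min dark incubation, luminescence read.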
* = called active by the depositor; ? = inconclusive; / = no result given; [ ] = dose if it differs, or a comment. In the library only some 12% were active in any assay of this set; here they are far more common. Calls follow the shape of the dose curve; as a rule, active = well fitted curve in the direction sought with a large enough effect; inconclusive = small, poorly fitted or top-dose-only effect, or another doubt; inactive = no such curve, though single readings can be large; an effect the other way counts as inactive or inconclusive. Potency is read from the fitted curve at half-maximal effect.

SMILES	PLK1 PBD inh	HP1b chromo inh	JMJD2A Tudor inh	G9a inh	Sfp PPTase inh	BAZ2B block
CCC1CN(S(=O)(=O)c2cc(-c3onc(C)c3C)ccc2C)c2cc(Cl)ccc2O1 (centres undefined)	/	33%	11%	4%[59 µM]	/	0%
Cn1c(=O)c2c(SCC(=O)NCC3CCCO3)nc(-c3cccc(F)c3)nc2n(C)c1=O (centres undefined)	/	14%[57 µM]	-13%	6%[59 µM]	/	-11%
O=C(C1=C(O)C(=O)N(CCOCCO)C1c1cccs1)c1cccs1 (centres undefined)	-5%	40%	?	45µM*	-21%	?
COc1ccccc1NC(=O)CCN1CCN(C)CC1	-1%	32%	-1%	50µM*	8%	10%
C[C@H](CO)N1C[C@H](C)[C@@H](CN(C)C(=O)NC2CCCCC2)Oc2ccc(NS(=O)(=O)c3cn(C)cn3)cc2C1=O	-16%	42%	-6%	/	/	/
CC(=O)OCON[N+]([O-])=NC1CCCCC1	/	?	20µM*	/	7%	/
CCOCCCNCc1ccc(OC)cc1	-10%	-30%	4µM*	-21%[12.7 µM]	-4%	?
CC(C)Oc1ccc(C(=O)NC2=NCCS2)cc1	27µM*	?	-26%	3.5µM*	35µM*	-28%
O=C1COc2ccc(-c3cc(-c4ccccc4)c4c(n3)-c3cc(Cl)ccc3OC4)cc2N1	/	16%	-10%	6%[59 µM]	/	-16%
Clc1ccc(/C=N/N2CCCCC2)cc1	-2%	-12%	50µM*	-36%[59 µM]	10%	-38%
O=C(Cn1cnc([N+](=O)[O-])c1)Nc1ccccc1C(F)(F)F	30µM*	23%	?	/	2%	16%
CC(C)C[C@@H](CN)NC(=O)c1nc[nH]c1C(=O)N[C@@H](C)C(=O)CNC[C@H](C)NC(=O)c1nc[nH]c1C(=O)N[C@@H](C)C(=O)O	?	59%	50µM*	/	/	/
Cc1ccc(S(=O)(=O)N2CCCCC2C(=O)Nc2nncs2)cc1 (centres undefined)	?	32%	-10%	40µM*	-22%	0%
O=C(N/C(=C\c1ccco1)C(=O)N1CCCC1)c1ccccc1	-12%	13%	-6%	40µM*	-11%	-2%
Nc1ccc(-c2n[nH]c(=O)c3ccccc23)cc1N	-7%	-11%	-32%	8.9µM*	14µM*	-12%
COc1cccc(/C(O)=C/C(=O)C(=O)Nc2ccc(S(=O)(=O)NC(C)=O)cc2)c1	-4%	7%	8.9µM*	10µM*	-16%	?
O=C(Nc1ccccc1Sc1ccccc1)c1cnn2c1NC(=C1CC1)C=C2C(F)F	/	33%	/	/	/	/
CCC1CCCCN1S(=O)(=O)c1ccc(NC(=O)c2nc(S(C)(=O)=O)ncc2Cl)cc1 (centres undefined)	12µM*	-18%[57 µM]	-29%	40µM*	25µM*	-23%[57.1 µM]
S=C(c1ccccc1)N1CCN(C(=S)c2ccccc2)CC1	-9%	39%	1%	?	1%	-29%
CNC(=O)c1c(NC(=O)CCS(=O)(=O)c2ccccc2)sc2c1CCN(C(=O)OC)C2	-9%	18%	-10%	50µM*	/	0%
O=C1C2C3C=CC(CC3)C2C(=O)N1/N=C/c1ccc(O)c(O)c1 (centres undefined)	-16%	?	-23%	?	-29%	?
CCOC(=O)CC(=O)CSc1nccc(-c2cccnc2)n1	-18%	22%	-11%	/	56µM*	-17%
O=C(OCC(=O)N1CCc2ccccc2C1)c1ccc(O)cc1	-2%	39%	-18%	/	/	/
COc1ccc(C2CC(=O)c3cc(-c4nc(-c5cccc([N+](=O)[O-])c5)cs4)c(=O)n(-c4ccccc4C)c3C2)cc1 (centres undefined)	/	24%	-16%	3.5µM*	/	?
CN(C)c1ccc(N=Cc2nc(-c3ccccc3)oc2OC(=O)c2cccc(Cl)c2)cc1	3%	-1%	-25%	8.9µM*	?	-11%
SMILES	PLK1 PBD inh	HP1b chromo inh	JMJD2A Tudor inh	G9a inh	Sfp PPTase inh	BAZ2B block
COc1ccc(-c2noc(COc3ccc4c(c3)OCO4)n2)cc1OC	-7%	13%	-12%	-9%[59 µM]	8%	-9%
COc1ccc(C2=Nn3c(nnc3-c3ccccc3OC)SC2)cc1	/	/	-12%	/	/	/
CC(=C\c1ccccc1)/C=C1/SC(=S)N(CCCC(=O)O)C1=O	?	-11%	-35%	40µM*	-15%	?
NC(=O)c1nnn(Cc2cc(Cl)c(C(=O)c3ccc(Cl)cc3)c(Cl)c2)c1N	-12%	/	/	/	/	/
Cc1nc2c(C(=O)NC(C)c3ccccc3)cnn2c(C)c1Cc1ccccc1 (centres undefined)	/	23%	-11%	7%[59 µM]	/	7%
O=S1(=O)CCOC(CO)CN1Cc1ccc(Cl)c(Cl)c1 (centres undefined)	-16%	73%	-16%	/	/	/
COc1ccc(CNC(=O)CN2C(=O)COc3ccc(S(=O)(=O)N4CCCCCC4)cc32)cc1	/	36%	-1%	6%[59 µM]	/	-13%
Cc1ccc(C2(CCNCc3ccc(N(C)C)cc3)CCOC(C(C)C)C2)cc1 (centres undefined)	3%	?	40µM*	?	14%	35µM*
O=C1CC(c2ccco2)c2ccc3ccccc3c2N1 (centres undefined)	-5%	-15%	?	50µM*	-4%	50µM*
Cc1nc2ccc(S(=O)(=O)N3CCCCC3)cc2s1	-5%	2%	-1%	16%	20%	1%
CNc1oc(/C=C/c2cc(OC)c(OC)c(OC)c2)nc1C#N	/	61%	28%	9%[59 µM]	/	0%
O=C(CN(C(=O)Cn1nnc(-c2ccc(F)cc2)n1)c1cccc(F)c1)NC1CCCC1	-14%	1%	-1%	-8%	29%	2%
CCOc1ccc(OCCCCN2CCCC2)cc1	-8%	-16%	45µM*	?	?	?
O=C(NNC(=O)c1cccc2ccccc12)c1ccccc1O	-25%	33%	-9%	-5%	4%	-7%
CCOC(=O)c1c(S(=O)(=O)N2CCC(C(=O)Nc3ccc(OCC)cc3)CC2)c(C)n(C)c1C	/	10%	-15%	-1%[59 µM]	/	-3%
COc1ccccc1OCC(=O)NCC1CCCN(C(=O)c2ccccc2SC)C1 (centres undefined)	3.4µM*	15%	?	18%	10%	-4%
Nc1nc(SCC(=O)N2CCOCC2)n[nH]1	-27%	4%	3%[11.4 µM]	12%[59 µM]	-1%	-18%
CC(C)N(c1ccccc1)c1ccc(NC(=S)NCCN(C)C)cc1	-6%	-9%	-35%	45µM*	-15%	-23%
COc1ccccc1N1CCN(C(c2cccs2)C(C)NC(=O)c2ccco2)CC1 (centres undefined)	-4%	8%	-31%	-42%	5%	-38%
